The subject of assay [1] is Zika virus NS2B-NS3 protease. In words: Primary screen GU AMC qHTS for Zika virus inhibitors (AID 1347154).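 Note: 0% = no-inhibitor control and -100% = no-enzyme control; nearly all actives have a fitted effect of over 70% in size.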 The method in brief: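 Unlinked Zika NS2B hydrophilic domain/NS3 protease domain noncovalent complex (25 nM final) in 10 mM Tris-HCl pH 8.0, 0.01% Tween 20, with AMC peptide substrate. Fluorescence (ex 340, em 450 nm) change over 15 min, room temperature; percent inhibition fitted to 4-parameter Hill equation.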
For orientation: Quantitative high-throughput screening tests each substance at several concentrations.

A short description of assay [2]: Primary qHTS for small molecule stabilizers of the endoplasmic reticulum resident proteome: Secreted ER Calcium Modulated Protein (SERCaMP) assay (AID 1508630). Note: % is set by controls: 0 for no effect and ±100 for the full control effect. The gist of the method:
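GLuc-SERCaMP-expressing SH-SY5Y cells, pretreated 16 h with compound, are challenged with thapsigargin to empty ER calcium stores; after 4 h, coelenterazine is added directly to the medium and luminescence is imaged.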

Records with an inconclusive call do not appear. Values without a mark were called inactive. The source made the active and inactive calls. Calls come from the whole dose curve; as a rule, active = well fitted curve in the direction sought with a large enough effect; inconclusive = small, poorly fitted or top-dose-only effect, or another doubt; inactive = no such curve, though single readings can be large; an effect the other way counts as inactive or inconclusive.

With `CCCCCCCC/C=C\CCCCCCCC(=O)OC[C@@H](O)COP(=O)(O)O`, the activity change, negative = inhibition in assay [1] was 20.5% [at 6.83 µM]; in assay [2] it was -10.9% [at 3.88 µM].
Consider `CC(N)COC(=O)C(CCCCN)NC(=O)Cc1c(-c2ccc3ccccc3c2)[nH]c2c1ccc1ccccc12` (stereo not given), for which the Potency result in assay [1] and in assay [2] was “inactive” each time.
Take `CCCCCCCCCCCCC/C=C/[C@@H](O)[C@H](CO)NC(=O)CCCCCCCCCCCCCCC`: the figures for the activity change, negative = inhibition in assay [1] and in assay [2] were 22% [at 6.83 µM] and -18.7% [at 3.88 µM], respectively.
`CCCN1CCCC(c2cccc(S(C)(=O)=O)c2)C1` (stereo not given): the Potency result in assay [1] and in assay [2] was “inactive” in each case.
With `CC(N)(COP(=O)(O)O)C(=O)O` (stereo not given), the Potency result in assay [1] and in assay [2] was “inactive” each time.
With `C=CCn1c(=O)c2c(nc(-c3ccccc3)n2C)n(C)c1=O`, the Potency entry in assay [1] and in assay [2] was “inactive” throughout.
For the compound `O=c1nc2ccccc2c2n1CC(CN1CCN(c3ccccc3)CC1)N2` (stereo not given), the Potency entry in assay [1] and in assay [2] was “inactive” each time.
Take `CCCCCCCCCCCCCCCCCCOC[C@H](COP(=O)([O-])OCC[N+](C)(C)C)OC(C)=O`: the activity change, negative = inhibition in assay [1] is 10.6% [at 6.83 µM]; in assay [2], 33.9% [at 3.88 µM].
For `C=C1Cc2c(Cl)cc3[nH]c4c5c3c2[C@@]2(O)[C@@H]1C[C@@H]2C(C)(C)O[C@H]5[C@@H]1CC[C@@]2(O)[C@@]35O[C@@H]3[C@@H](O)[C@@H](C(=O)O)O[C@H]5CC[C@]2(C)[C@@]41C`, the Potency entry in assay [1] and in assay [2] was “inactive” throughout.
Consider `N[C@H](C(=O)O)C1C(C(=O)O)C1C(=O)O` (stereo not given in full), for which the Potency result in assay [1] and in assay [2] was “inactive” in each case.
Consider `CC/C=C\C/C=C\C/C=C\CCCCCCCCCC(=O)O`, for which the activity change, negative = inhibition is 1.1% [at 6.83 µM] in assay [1] and 4.31% [at 3.88 µM] in assay [2].
As for `CCCC(=O)Nc1nc2c(ncn2[C@@H]2O[C@H]3COP(=O)(O)O[C@@H]3[C@@H]2OC(=O)CCC)c(=O)[nH]1`, the Potency result in assay [1] and in assay [2] was “inactive” in each case.
Regarding `O=c1ccn([C@@H]2O[C@H](COP(=O)(O)OP(=O)(O)OP(=O)(O)O)[C@@H](O)[C@H]2O)c(=O)[nH]1`, the Potency entry in assay [1] and in assay [2] was “inactive” throughout.
On to `CCCCCCCC(=O)OC[C@H](CO)OC(=O)CCCCCCC`, for which the activity change, negative = inhibition in assay [1] was 4.76% [at 6.83 µM]; in assay [2] it was -8.21% [at 3.88 µM].
For `CC(C)n1nnc2cc(C(=O)O)ccc21`, the Potency entry in assay [1] and in assay [2] was “inactive” throughout.
`NC(C(=O)O)[C@H](O)C(=O)O` (stereo not given in full): the Potency result in assay [1] and in assay [2] was “inactive” throughout.
Regarding `CC[C@H](C)[C@H](NC(=O)[C@H](C)NC(=O)[C@H](CC(N)=O)NC(=O)[C@H](CCCCN)NC(=O)[C@H](Cc1ccccc1)NC(=O)[C@H](CC(C)C)NC(=O)[C@@H](NC(=O)[C@@H](NC(=O)[C@H](CC(C)C)NC(=O)[C@@H]1CCCN1C(=O)[C@@H](NC(=O)[C@H](CCC(N)=O)NC(=O)[C@H](CO)NC(=O)[C@H](CCCCN)NC(=O)[C@H](CCC(=O)O)NC(=O)[C@H](CO)NC(=O)[C@@H](NC(=O)[C@H](CCSC)NC(=O)[C@H](Cc1ccccc1)NC(=O)CNC(=O)CNC(=O)[C@@H](N)Cc1ccc(O)cc1)[C@@H](C)O)[C@@H](C)O)C(C)C)[C@@H](C)O)C(=O)N[C@H](C(=O)N[C@@H](CCCCN)C(=O)N[C@@H](CC(N)=O)C(=O)N[C@@H](C)C(=O)N[C@@H](Cc1ccc(O)cc1)C(=O)N[C@@H](CCCCN)C(=O)N[C@@H](CCCCN)C(=O)NCC(=O)N[C@@H](CCC(=O)O)C(=O)O)[C@@H](C)CC`, the activity change, negative = inhibition in assay [1] is 2.8% [at 6.83 µM]; in assay [2], -16.9% [at 3.88 µM].
Consider `OC[C@H]1O[C@@H](n2cnc3c(N[C@H]4C[C@H]5CC[C@@H]4C5)ncnc32)[C@H](O)[C@@H]1O`, for which the Potency entry in assay [1] and in assay [2] was “inactive” throughout.
As to `C[C@H](CC[C@@H]1OC1(C)C)C1CC[C@H]2[C@@H]3CC=C4C[C@@H](O)CC[C@]4(C)[C@H]3CC[C@]12C` (stereo not given in full), the Potency result in assay [1] and in assay [2] was “inactive” each time.
As for `COC(=O)[C@H](Cc1ccc(C#Cc2ccccc2)cc1)NC(=O)C[C@H]1CCCN(C(=N)N)C1`, the Potency entry in assay [1] and in assay [2] was “inactive” each time.

The values are drawn from PubChem BioAssay (NCATS).
